In experiment [1] the target is Platelet-derived growth factor receptor beta (Homo sapiens) (UniProt P09619). The following applies: at 1 µM.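 Further: each value is a mean percent inhibition.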
The target of experiment [2] is Tyrosine-protein kinase FRK (Homo sapiens) (UniProt P42685). The following applies: at 0.1 µM.
Experiment [3] shares this target. The settings on record: at 1 µM.
For experiment [4], the target named is Protein-tyrosine kinase 2-beta (Homo sapiens) (UniProt Q14289). The settings on record: at 0.1 µM.
Protein-tyrosine kinase 2-beta (Homo sapiens), sequence (Q14289 whole entry, looked up): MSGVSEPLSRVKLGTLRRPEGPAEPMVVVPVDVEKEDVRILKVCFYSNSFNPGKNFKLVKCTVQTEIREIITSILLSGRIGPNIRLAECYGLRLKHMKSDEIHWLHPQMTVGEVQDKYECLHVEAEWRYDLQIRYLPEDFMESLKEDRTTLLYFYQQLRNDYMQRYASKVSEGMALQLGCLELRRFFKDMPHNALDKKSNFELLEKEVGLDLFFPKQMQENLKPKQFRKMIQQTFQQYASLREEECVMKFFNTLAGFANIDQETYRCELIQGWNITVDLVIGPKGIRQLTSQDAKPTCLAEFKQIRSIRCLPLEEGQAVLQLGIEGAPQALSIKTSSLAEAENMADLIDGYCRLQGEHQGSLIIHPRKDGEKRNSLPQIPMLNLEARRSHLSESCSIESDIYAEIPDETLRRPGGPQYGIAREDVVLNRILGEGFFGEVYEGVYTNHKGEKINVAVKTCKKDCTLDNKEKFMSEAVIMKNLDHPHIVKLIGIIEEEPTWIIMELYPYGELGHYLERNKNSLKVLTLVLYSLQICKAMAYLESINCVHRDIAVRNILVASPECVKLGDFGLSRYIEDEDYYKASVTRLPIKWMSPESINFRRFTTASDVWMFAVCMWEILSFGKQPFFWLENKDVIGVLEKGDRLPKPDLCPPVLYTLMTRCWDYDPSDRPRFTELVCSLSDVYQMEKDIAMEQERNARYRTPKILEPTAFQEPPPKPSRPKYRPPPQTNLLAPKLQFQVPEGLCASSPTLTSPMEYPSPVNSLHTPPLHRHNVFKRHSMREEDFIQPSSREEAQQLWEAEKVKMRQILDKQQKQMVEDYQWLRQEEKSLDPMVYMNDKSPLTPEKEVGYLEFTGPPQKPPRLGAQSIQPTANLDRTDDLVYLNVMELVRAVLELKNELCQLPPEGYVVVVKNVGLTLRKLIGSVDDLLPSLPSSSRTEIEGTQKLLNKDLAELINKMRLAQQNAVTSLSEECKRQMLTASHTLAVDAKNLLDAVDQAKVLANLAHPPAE
For experiment [5] the target is unchanged. The settings on record: at 1 µM.
For experiment [6], the target named is Proto-oncogene tyrosine-protein kinase receptor Ret (Homo sapiens) (UniProt P07949). The settings on record: at 0.1 µM.
Proto-oncogene tyrosine-protein kinase receptor Ret (Homo sapiens), sequence (P07949 whole entry): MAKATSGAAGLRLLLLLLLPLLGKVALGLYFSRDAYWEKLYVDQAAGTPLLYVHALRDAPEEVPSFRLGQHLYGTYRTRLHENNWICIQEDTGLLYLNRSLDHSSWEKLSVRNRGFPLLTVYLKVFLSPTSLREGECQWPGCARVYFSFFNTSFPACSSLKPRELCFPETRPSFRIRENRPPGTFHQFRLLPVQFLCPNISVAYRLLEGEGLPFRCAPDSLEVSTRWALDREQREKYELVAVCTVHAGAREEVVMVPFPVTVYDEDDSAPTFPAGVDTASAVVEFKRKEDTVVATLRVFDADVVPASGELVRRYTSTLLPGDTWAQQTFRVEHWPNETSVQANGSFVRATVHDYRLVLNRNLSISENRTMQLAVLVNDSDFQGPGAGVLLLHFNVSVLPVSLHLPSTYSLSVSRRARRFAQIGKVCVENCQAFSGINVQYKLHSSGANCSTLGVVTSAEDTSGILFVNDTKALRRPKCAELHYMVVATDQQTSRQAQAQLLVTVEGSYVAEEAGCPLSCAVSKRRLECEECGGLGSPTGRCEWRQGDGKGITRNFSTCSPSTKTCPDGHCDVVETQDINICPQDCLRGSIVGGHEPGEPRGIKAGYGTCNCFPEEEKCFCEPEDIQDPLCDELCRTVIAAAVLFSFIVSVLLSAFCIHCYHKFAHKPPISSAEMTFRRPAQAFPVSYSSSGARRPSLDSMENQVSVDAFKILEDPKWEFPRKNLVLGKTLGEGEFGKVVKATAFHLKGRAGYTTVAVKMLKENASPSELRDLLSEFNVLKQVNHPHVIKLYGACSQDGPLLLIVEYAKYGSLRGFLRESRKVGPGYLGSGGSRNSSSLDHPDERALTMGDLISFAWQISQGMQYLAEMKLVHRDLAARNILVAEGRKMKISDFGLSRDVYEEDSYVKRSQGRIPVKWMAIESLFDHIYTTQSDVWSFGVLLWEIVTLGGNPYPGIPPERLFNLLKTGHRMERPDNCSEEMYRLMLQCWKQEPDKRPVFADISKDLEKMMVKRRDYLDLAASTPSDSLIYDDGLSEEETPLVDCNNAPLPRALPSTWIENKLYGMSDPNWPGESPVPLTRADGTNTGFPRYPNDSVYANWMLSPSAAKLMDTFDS
Experiment [7] shares this target. The settings on record: at 1 µM.
Experiment [8] has as its system Proto-oncogene tyrosine-protein kinase receptor Ret (Homo sapiens), P07949 [V804L]. The following applies: at 0.1 µM.
The test system is the same in experiment [9]. The settings on record: at 1 µM.
Experiment [10] deals with Proto-oncogene tyrosine-protein kinase receptor Ret (Homo sapiens), P07949 [Y791F]. The following applies: at 0.1 µM.
Proto-oncogene tyrosine-protein kinase receptor Ret (Homo sapiens), P07949 [Y791F], sequence (P07949 whole entry Y791F): as the sequence (P07949 whole entry) above, with Y791F counted along it

Proto-oncogene tyrosine-protein kinase receptor Ret (Homo sapiens), P07949 [V804L], sequence (P07949 whole entry V804L): as the sequence (P07949 whole entry) above, with V804L counted along it
Platelet-derived growth factor receptor beta (Homo sapiens), sequence (P09619 whole entry): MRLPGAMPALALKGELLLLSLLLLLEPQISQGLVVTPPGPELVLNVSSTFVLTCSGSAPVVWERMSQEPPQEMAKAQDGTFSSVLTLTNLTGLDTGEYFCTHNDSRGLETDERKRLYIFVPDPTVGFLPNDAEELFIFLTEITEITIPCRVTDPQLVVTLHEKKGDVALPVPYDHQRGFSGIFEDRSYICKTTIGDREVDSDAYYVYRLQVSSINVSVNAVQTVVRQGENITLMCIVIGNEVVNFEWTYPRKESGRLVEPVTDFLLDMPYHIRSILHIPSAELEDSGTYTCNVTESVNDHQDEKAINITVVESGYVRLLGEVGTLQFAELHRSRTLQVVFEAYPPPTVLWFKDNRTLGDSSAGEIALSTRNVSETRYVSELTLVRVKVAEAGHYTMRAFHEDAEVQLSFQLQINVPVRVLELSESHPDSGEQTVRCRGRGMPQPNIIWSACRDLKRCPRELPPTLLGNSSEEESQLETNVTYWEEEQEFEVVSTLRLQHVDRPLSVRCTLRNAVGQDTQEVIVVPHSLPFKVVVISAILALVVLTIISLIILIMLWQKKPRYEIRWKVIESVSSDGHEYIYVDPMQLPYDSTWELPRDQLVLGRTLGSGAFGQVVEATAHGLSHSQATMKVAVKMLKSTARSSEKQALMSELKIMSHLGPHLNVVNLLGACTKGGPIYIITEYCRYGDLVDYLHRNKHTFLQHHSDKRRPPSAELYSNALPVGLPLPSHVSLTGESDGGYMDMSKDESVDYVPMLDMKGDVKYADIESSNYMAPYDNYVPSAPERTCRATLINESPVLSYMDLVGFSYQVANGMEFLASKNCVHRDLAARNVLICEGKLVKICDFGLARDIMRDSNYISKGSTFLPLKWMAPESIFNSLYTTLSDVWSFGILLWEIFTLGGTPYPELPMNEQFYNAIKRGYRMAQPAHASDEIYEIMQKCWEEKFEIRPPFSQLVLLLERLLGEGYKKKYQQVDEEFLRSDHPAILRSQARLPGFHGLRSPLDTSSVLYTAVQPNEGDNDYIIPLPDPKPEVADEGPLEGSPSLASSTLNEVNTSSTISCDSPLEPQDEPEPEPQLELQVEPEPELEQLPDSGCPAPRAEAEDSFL
Tyrosine-protein kinase FRK (Homo sapiens), sequence (P42685 whole entry): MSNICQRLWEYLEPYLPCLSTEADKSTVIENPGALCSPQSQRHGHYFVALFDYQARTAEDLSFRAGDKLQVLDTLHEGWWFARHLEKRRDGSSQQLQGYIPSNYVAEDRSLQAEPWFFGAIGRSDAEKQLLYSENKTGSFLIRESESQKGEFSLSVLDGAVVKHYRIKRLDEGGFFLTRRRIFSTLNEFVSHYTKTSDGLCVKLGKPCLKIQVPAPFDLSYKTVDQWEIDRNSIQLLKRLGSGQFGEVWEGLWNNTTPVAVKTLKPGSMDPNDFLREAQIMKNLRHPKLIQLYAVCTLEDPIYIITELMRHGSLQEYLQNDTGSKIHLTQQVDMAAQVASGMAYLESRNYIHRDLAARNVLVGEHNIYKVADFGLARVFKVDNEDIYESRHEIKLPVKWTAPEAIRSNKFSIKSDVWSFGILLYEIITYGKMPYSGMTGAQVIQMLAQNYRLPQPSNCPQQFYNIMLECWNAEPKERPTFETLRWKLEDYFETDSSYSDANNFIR

In general, inhibition refers to the relative decrease from the control value, in per cent. Regarding `COC(=O)Nc1nc2ccc(S(=O)(=O)c3ccc(NC(=O)Nc4cc(C(F)(F)F)ccc4F)cc3)cc2[nH]1`, the inhibition came to 4.49% in experiment [1]; 2.02% in [2]; 0.33% in [3]; 2.8% in experiment [4]; 6.27% in experiment [5]; 5.15% in experiment [6]. Also, the inhibition in experiment [7] stood at 5.22%; in experiment [8], 5.11%; in experiment [9], 2.64%; in experiment [10] it was 5.5%.

For the compound `COc1cccc(-n2ncc3c(N/N=C/c4ccc(F)cc4)ncnc32)c1`, the inhibition in experiment [1] turned out to be 45.3%; in experiment [2], 4.95%; in experiment [3] it was 1.58%; in [4] it was 8.88%; in experiment [5], 13.6%; in experiment [6], 5.24%. The inhibition in experiment [7] worked out at 14.9%; in [8], 2.47%; in [9], 7.65%; in [10], 1.26%.

For `CCn1c(-c2nonc2N)nc2c(C#CC(C)(C)O)ncc(OC3CCNCC3)c21`, the inhibition in experiment [1] was 41.1%; in [2], 0.94%; in experiment [3], 2.25%; in experiment [4] it was 6.98%; in [5], 45.3%; in [6], 4.43%. For the same compound, the inhibition in experiment [7] was 10.3%; in experiment [8], 1.1%; in [9] it was 4.05%; in [10] it was 1.51%.

For the compound `Cc1cccc2c1NC(=O)/C2=N\Nc1ccc(S(N)(=O)=O)cc1`, the inhibition in [1] worked out at 10.2%; in experiment [2], 1.71%; in experiment [3], 0.62%; in experiment [4] it was 3.22%; in [5], 9.89%; in [6] it was 1.83%. For the same compound, the inhibition in experiment [7] turned out to be 5.76%; in experiment [8], 3.14%; in experiment [9] it was 7.11%; in experiment [10] it was 2.74%.

Consider `c1cc(-c2cnn3nc(N4CCOCC4)ccc23)nc(NC2CC2)n1`, for which the inhibition came out at 51.7% in experiment [1]; 1.71% in experiment [2]; 1.99% in experiment [3]; 15.8% in experiment [4]; 15.4% in experiment [5]; 5.62% in experiment [6]. For the same compound, the inhibition stood at 15.6% in [7], 3.15% in experiment [8], 8.37% in experiment [9] and 6.04% in [10].

For `COc1cc2ncn(-c3cc(OCc4ccccc4C(F)(F)F)c(C(=O)N(C)C)s3)c2cc1OC`, the inhibition in experiment [1] was 34.4%; in experiment [2] it was 0.68%; in experiment [3] it was -0.25%; in [4], -0.29%; in experiment [5], -5.44%; in experiment [6], 3.06%. In addition, the inhibition in [7] is 22.1%; in experiment [8] it was 0.43%; in [9], 7.17%; in [10], 1.87%.

For `O=S(=O)(CCNCc1ccc(-c2ccc3ncnc(Nc4ccc(OCc5cccc(F)c5)c(Cl)c4)c3c2)o1)c1ccccc1`, the inhibition in [1] worked out at 12.2%; in experiment [2], 4.29%; in experiment [3], 3.5%; in experiment [4] it was 5.1%; in experiment [5], 12.9%; in experiment [6], 6.34%. Also, the inhibition in [7] came to 3.04%; in experiment [8], 7.31%; in [9], 9.24%; in experiment [10], 10.8%.

As for `c1ccc(-c2nc3n(c2-c2ccc4c(c2)OCO4)CCC3)nc1`, the inhibition in experiment [1] was determined as 4.62%; in experiment [2], 0.91%; in [3], 0.2%; in [4], 5.1%; in experiment [5] it was 6.96%; in experiment [6], 2.81%. In addition, the inhibition stood at 4.44% in experiment [7], 1.37% in experiment [8], 1.16% in experiment [9] and 2.63% in experiment [10].

Take `Cc1cccc(Nc2ncc(-c3ccccc3)o2)c1`: the inhibition is 37.2% in experiment [1]; -0.04% in experiment [2]; 3.76% in experiment [3]; -0.77% in [4]; 4.02% in experiment [5]; 1.88% in experiment [6]. Also, the inhibition came to 7.33% in [7], 0.92% in experiment [8], 4.53% in [9] and 2.77% in [10].

For the compound `N#Cc1c(NC(=O)c2ccc(F)cc2)sc2c1CCCC2`, the inhibition was found to be 5.64% in [1]; 0.6% in experiment [2]; 1.01% in [3]; 1% in [4]; 1.23% in experiment [5]; 0.59% in experiment [6]. Besides, the inhibition in experiment [7] was -0.03%; in experiment [8] it was 1.83%; in experiment [9] it was 2.29%; in [10] it was 1.07%.

`COc1ccc2c(-c3ccnc(Nc4cccc(OC(F)(F)F)c4)n3)cnn2n1`: the inhibition worked out at 32.6% in [1]; 1.94% in experiment [2]; 1.99% in experiment [3]; 14.4% in experiment [4]; 59.9% in [5]; 3.2% in experiment [6]. In addition, the inhibition in [7] stood at 8.79%; in [8], 3.12%; in experiment [9] it was 12.5%; in experiment [10], 1.41%.

On to `Nc1nc(-c2cccc(Cl)c2)c(-c2ccc3ncccc3n2)s1`, for which the inhibition in experiment [1] worked out at 15%; in experiment [2], 3.21%; in [3] it was 3.32%; in experiment [4], 10.4%; in experiment [5] it was 14.5%; in [6], 4.79%. The inhibition in experiment [7] was determined as 5.99%; in experiment [8], 8.87%; in experiment [9] it was 14.1%; in [10], 3.93%.

Take `CC(C)COC(=O)c1ccc2c(c1)/C(=C/Nc1ccc(S(N)(=O)=O)cc1)C(=O)N2`: the inhibition is 86% in [1]; -0.58% in [2]; 1.92% in experiment [3]; 2.4% in [4]; 16.5% in [5]; 34% in experiment [6]. The inhibition was 78% in experiment [7], 54.5% in experiment [8], 82.4% in experiment [9] and 25.2% in experiment [10].

Turning to `CN1CCC(n2cnc(-c3ccc(F)cc3)c2-c2ccnc(Nc3ccccc3)n2)CC1`, the inhibition in [1] amounted to 44.7%; in experiment [2], 0.85%; in experiment [3] it was 1.83%; in [4], 4.25%; in experiment [5] it was 5.64%; in [6], 6.59%. Also, the inhibition in experiment [7] stood at 18.3%; in experiment [8], 4.17%; in [9], 7.13%; in experiment [10], 7.03%.

Source of the values: ChEMBL document CHEMBL1961873, “Compounds: GSK PKIS; Assays: Nanosyn kinase panel” (2012).
